Active and inactive are the calls of the source.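 Rule for the calls, unless noted: active = visually confirmed hit in the image check and inhibition above 20%; inconclusive = visually confirmed hit but inhibition not above 20%; inactive = no visual hit in the image check.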
Columns and labels:
[1] = inhibitors of TNFa-induced NFkB p65 translocation, primary screen, imaging, HUVEC, MLSMR starter and 10KST1 sets (AID 438;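 active = inhibition above 20% together with a positive visual image hit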;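 note: compound added about 3h40 before a 20 min TNFalpha stimulation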;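 for inhibition: signal is the nuclear over cytoplasmic p65 intensity ratio per well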); details: HUVEC TNFa-induced p65 nuclear translocation; cell count: measured here: nuclei count (cytotoxicity indicator), at 2.08 µM; inhibition: at 2 µM, stronger effect = higher value, 0% TNFa-plus-vehicle, 100% no-TNFa wells
[2] = reduction of polyQ htt aggregates in cells – imaging, exon1htt(103Q)mCFP cells, high-content imaging, primary screen (AID 483;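 active = visual image review flags a hit and inhibition of aggregation exceeds 20%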;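 note: compound exposure lasted 3 days before fixation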;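 for nuclei count: percent of the per-plate median nuclei count of sample wells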); details: exon1htt(103Q)mCFP cell line, aggregate imaging, at 2 µM; inhibition of aggregation: stronger effect = higher value; nuclei count: measured here: cell count, toxicity
[3] = endothelial E-selectin expression blockers – imaging, HUVEC, immunofluorescence, MLSMR starter and 10KST1 sets, primary screen (AID 487); details: HUVEC TNFalpha-induced E-selectin immunofluorescence imaging, at 2 µM; inhibition: stronger effect = higher value; nuclei count: measured here: cell number, toxicity;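 for inhibition: signal is fraction of cell area covered by stained E-selectin grains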;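 for nuclei count: 100% = median nuclei count of all wells on the same plate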
[4] = target: Voltage-gated potassium channel subunit beta-2 (Rattus norvegicus) (UniProt P62483); assay: inhibitors of rat Kvbeta2 reductase activity – biochemical, NADPH fluorescence, primary screen (AID 622;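 active = fluorescence slope higher than the sample average by over 3 SD, cut at about -0.22 in these data, passing the limit was not always enough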;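 note: slope of raw intensity against log time taken from 70 to 1610 s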); details: recombinant KvBeta, 4-cyanobenzaldehyde reduction, at 10 µM, stronger effect = higher value
Sequence of Voltage-gated potassium channel subunit beta-2 (Rattus norvegicus) (P62483 whole entry, looked up): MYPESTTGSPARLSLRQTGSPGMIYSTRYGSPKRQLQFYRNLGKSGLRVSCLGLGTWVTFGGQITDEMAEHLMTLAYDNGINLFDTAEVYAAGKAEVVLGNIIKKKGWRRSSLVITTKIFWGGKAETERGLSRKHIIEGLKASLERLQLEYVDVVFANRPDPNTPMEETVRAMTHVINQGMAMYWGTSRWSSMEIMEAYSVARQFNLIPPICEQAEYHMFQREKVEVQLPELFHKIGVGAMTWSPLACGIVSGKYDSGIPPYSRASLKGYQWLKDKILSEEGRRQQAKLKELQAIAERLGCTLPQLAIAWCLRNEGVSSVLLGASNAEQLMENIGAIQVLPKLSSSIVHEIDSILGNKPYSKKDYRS

[5] = target: Voltage-gated potassium channel subunit beta-2 (Rattus norvegicus) (UniProt P62483); assay: enhancers of rat Kvbeta2 NADPH turnover – biochemical, NADPH fluorescence, primary screen (AID 623;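 active = NADPH fluorescence slope more negative than the mean of all samples by about 3 SD, 99.7% confidence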;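 note: fluorescence intensity change per second fitted from 20 to 320 s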); details: Recombinant KvBeta, NADPH fluorescence decrease slope, 10 min; at 10 µM; stronger effect = lower value
[6] = target: Alpha-2C adrenergic receptor (Homo sapiens) (UniProt P18825); assay: compounds altering alpha2C-coupled GIRK flux – cell-based, HEK293 alpha2C/GIRK1/2, thallium flux, primary screen (AID 624;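 active = fluorescence slope after compound addition differing from the mean of all screened samples at 99.7% confidence, in either direction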;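 note: slope of fluorescence ratio to pre-addition baseline per second over 15 to 24 s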); details: thallium flux BTC fluorescence, at 10 µM, actives lie on both sides
Sequence of Alpha-2C adrenergic receptor (Homo sapiens) (P18825 whole entry, looked up): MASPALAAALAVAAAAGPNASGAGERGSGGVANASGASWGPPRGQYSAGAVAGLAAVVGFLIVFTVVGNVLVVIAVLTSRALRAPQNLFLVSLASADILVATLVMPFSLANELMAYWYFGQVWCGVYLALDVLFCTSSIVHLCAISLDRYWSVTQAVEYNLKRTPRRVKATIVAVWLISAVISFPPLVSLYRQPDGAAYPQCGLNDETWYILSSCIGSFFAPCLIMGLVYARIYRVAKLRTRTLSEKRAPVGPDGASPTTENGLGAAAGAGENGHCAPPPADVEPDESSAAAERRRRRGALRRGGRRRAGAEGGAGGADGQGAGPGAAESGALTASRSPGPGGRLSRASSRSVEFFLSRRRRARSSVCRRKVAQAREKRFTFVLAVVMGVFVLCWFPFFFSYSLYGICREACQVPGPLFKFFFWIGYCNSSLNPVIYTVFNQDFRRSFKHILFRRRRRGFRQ

[7] = blockers of RIG-like receptor reporter activation – cell-based, Sendai virus stimulus, luciferase, 10K MLSCN set, TLR/RLR signaling modifier project, primary screen (AID 602276;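 active = inhibition at or above 50% at 10 µM; inactive = inhibition below 50%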;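 note: firefly luciferase from ISG56 promoter only with Renilla not read in this screen; 0% = Sendai virus plus DMSO and 100% = medium plus DMSO without virus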); details: HEK293 RL24 IRF3 luciferase reporter, at 10 µM, stronger effect = higher value
[8] = TLR3 IRF3 reporter activation blockers – cell-based, poly I:C stimulus, luciferase, 10K MLSCN set, primary screen (AID 602277;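 active = inhibition of the reporter signal at or above 50%; inactive = inhibition below 50%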); details: HEK293-TLR3 RL24 IRF3 luciferase reporter, at 10 µM, stronger effect = higher value

| SMILES | cell count [1] | inhibition [1] | inhibition of aggregation [2] | nuclei count [2] [%] | inhibition [3] | nuclei count [3] [%] | fluorescence slope [4] | NADPH fluorescence slope [5] | slope [6] | inhibition [7] | inhibition [8] |
| --- | --- | --- | --- | --- | --- | --- | --- | --- | --- | --- | --- |
| CCCn1c(=NC(C)=O)c(C#N)cc2c(=O)n3cccc(C)c3nc21 | 462 | -0.9% (inactive) | 0.6% (inactive) | 99.9 | -35.4% (inactive) | 131 | -0.0531 (inactive) | -1e-05 (inactive) | 0.0086 (inactive) | -11.4% (inactive) | 1.19% (inactive) |
| CCOC(=O)N1CCN(C(=O)c2ccc3c(=O)n(Cc4ccc(OC)cc4)c(=S)[nH]c3c2)CC1 | 475 | -17% (inactive) | 45.2% (active) | 59.2 | 2.4% (inactive) | 88.2 | -0.496 (inactive) | -2.2e-05 (inactive) | 0.00659 (inactive) | 11.9% (inactive) | 10% (inactive) |
| Cc1cc(Nc2ccc(N3CCC(C)CC3)cc2)n2ncnc2n1 | 426 | -2.4% (inactive) | 6% (inactive) | 103 | -18.3% (inactive) | 115 | -0.602 (inactive) | 7e-05 (inactive) | 0.00396 (inactive) | -6.44% (inactive) | -3.16% (inactive) |
| Cc1c(N(C)C)nc2ccccc2c1N | 575 | -3.8% (inactive) | -19.4% (inactive) | 99.7 | 42.5% (inactive) | 81.2 | -0.361 (inactive) | -1.5e-05 (inactive) | 0.00599 (inactive) | 13.7% (inactive) | 20.7% (inactive) |
| CCC(=O)N(CCCN(C)C)c1nc(-c2cc(OC)ccc2OC)cs1 | 392 | 7.8% (inactive) | -4.4% (inactive) | 106 | -14.7% (inactive) | 116 | -0.623 (inactive) | -6.2e-05 (inactive) | 0.00293 (inactive) | 19.4% (inactive) | 27% (inactive) |
| Cc1cc(C)nc(N(C#N)CC(=O)N2CCC(C(N)=O)CC2)n1 | 553 | -16.4% (inactive) | 12.3% (inactive) | 98.2 | 21.6% (inactive) | 98.4 | -0.489 (inactive) | 1.8e-05 (inactive) | 0.00455 (inactive) | 14.2% (inactive) | 13.3% (inactive) |
| CCN(C1CCCCC1)S(=O)(=O)c1ccc(OC)c(C)c1 | 862 | -3.6% (inactive) | 9.9% (inactive) | 98.1 | -104% (inactive) | 128 | -0.498 (inactive) | -2.3e-05 (inactive) | 0.00415 (inactive) | -0.395% (inactive) | 28.2% (inactive) |
| O=C(NCc1ccco1)c1csc(Nc2ccccc2Cl)n1 | 484 | -6.2% (inactive) | -0.3% (inactive) | 118 | -144% (inactive) | 233 | -0.503 (inactive) | -3.4e-05 (inactive) | 0.0062 (inactive) | -50.5% (inactive) | -12.9% (inactive) |
| O=C(c1cc(C2CC2)on1)N1CCN(C(c2ccccc2)c2ccccc2)CC1 | 731 | -3.5% (inactive) | 25% (inactive) | 82 | -61% (inactive) | 89.3 | -0.573 (inactive) | -7.4e-06 (inactive) | 0.00569 (inactive) | 7.04% (inactive) | 35.9% (inactive) |
| CN1CCCN(CC(O)COCc2cccs2)CC1 (stereo not drawn) | 489 | -6.7% (inactive) | -19.8% (inactive) | 108 | -66% (inactive) | 153 | -0.489 (inactive) | -3.2e-05 (inactive) | 0.00614 (inactive) | -7.31% (inactive) | 24.2% (inactive) |
| Cc1ccccc1N1OC2C(=O)N(c3ccc(F)cc3)C(=O)C2C1c1ccccn1 (stereo not drawn) | 680 | -3.5% (inactive) | -5.9% (inactive) | 96.3 | -36.7% (inactive) | 152 | -0.607 (inactive) | -1.4e-05 (inactive) | 0.00636 (inactive) | 10.4% (inactive) | 21.1% (inactive) |
| Cc1ccc(NC2=NC3(CCCCC3)N=C(N)N2)c(C)c1 | 530 | -4.7% (inactive) | 4.5% (inactive) | 76.2 | -59.7% (inactive) | 99.3 | -0.598 (inactive) | -4.3e-05 (inactive) | 0.00486 (inactive) | -10.3% (inactive) | 8.58% (inactive) |
| S=C(c1cccs1)N1CCCC1 | 708 | -25.9% (inactive) | -3.8% (inactive) | 105 | 22.3% (inactive) | 100 | -0.421 (inactive) | -4e-05 (inactive) | 0.00656 (inactive) | -7.06% (inactive) | 6.9% (inactive) |
| CCOc1cc(NC(=O)c2ccco2)c(OCC)cc1NC(=O)CCc1ccc(OC)cc1 | 630 | -0.7% (inactive) | -13.7% (inactive) | 109 | 23.6% (inactive) | 102 | -0.513 (inactive) | -6.7e-06 (inactive) | 0.00426 (inactive) | -0.546% (inactive) | -4.67% (inactive) |
| CCOC(=O)c1ccc(S(=O)(=O)Nc2cc(C(C)(C)C)no2)cc1 | 551 | -10.3% (inactive) | 5.8% (inactive) | 108 | -194% (inactive) | 152 | -0.612 (inactive) | 5.6e-06 (inactive) | 0.00811 (inactive) | -7.27% (inactive) | -2.9% (inactive) |
| CN(C)CCCN1C(=O)c2oc3ccccc3c(=O)c2C1c1cccs1 (stereo not drawn) | 665 | -1.2% (inactive) | -8.2% (inactive) | 107 | -25.6% (inactive) | 132 | -0.443 (inactive) | 4e-06 (inactive) | 0.00339 (inactive) | 7.52% (inactive) | 8.07% (inactive) |
| CCOc1cc(-c2nc3ccccn3c2NCC2CCCO2)ccc1O (stereo not drawn) | 406 | -0.9% (inactive) | -2.6% (inactive) | 94.3 | -97% (inactive) | 83.1 | -0.091 (active) | -2.7e-05 (inactive) | 0.00327 (inactive) | -9.84% (inactive) | -3.91% (inactive) |
| CCOc1ccccc1NC(=O)CCN1CCN(S(=O)(=O)c2ccc(Br)cc2)CC1 | 572 | -12.3% (inactive) | -10.2% (inactive) | 117 | -67.4% (inactive) | 65.1 | -0.526 (inactive) | -5.3e-05 (inactive) | 0.00415 (inactive) | 12.6% (inactive) | 21.5% (inactive) |
| O=S(=O)(c1ccc2nc(Cc3cccc(C(F)(F)F)c3)[nH]c2c1)N1CCOCC1 | 383 | 1% (inactive) | 0% (inactive) | 88.3 | -277% (inactive) | 105 | -0.615 (inactive) | -2.8e-06 (inactive) | 0.00522 (inactive) | 11.9% (inactive) | 26.3% (inactive) |
| CCOC(=O)C1CCN(C(=O)COc2ccc(S(=O)(=O)NC(C)C)cc2Cl)CC1 | 718 | 1.5% (inactive) | 9% (inactive) | 109 | -3.9% (inactive) | 97.5 | -0.46 (inactive) | -1.1e-05 (inactive) | 0.00357 (inactive) | 12% (inactive) | 9.55% (inactive) |
| Cc1cc(Oc2ccc(Cl)cc2)nc(-c2ccccc2O)n1 | 612 | 11.3% (inactive) | 4.5% (inactive) | 73.2 | -13.1% (inactive) | 101 | -0.517 (inactive) | 3.7e-05 (inactive) | 0.00665 (inactive) | 3.04% (inactive) | -8.94% (inactive) |
| CCOC(=O)c1sc(Nc2nc3c(OC)cccc3s2)nc1C | 435 | 2.2% (inactive) | -20.1% (inactive) | 106 | -20.5% (inactive) | 101 | -0.351 (inactive) | 2.5e-05 (inactive) | 0.00775 (inactive) | -1.57% (inactive) | -60.9% (inactive) |
| CSc1nc(C)cc(Oc2ccc(=O)n(C)n2)n1 | 380 | -0.7% (inactive) | 1.1% (inactive) | 101 | -30.2% (inactive) | 109 | -0.478 (inactive) | -4.2e-06 (inactive) | 0.00506 (inactive) | 1.26% (inactive) | 22.5% (inactive) |
| Cc1ccc(CN2C(=O)CCC2C(=O)NCCCN2CCC(C)CC2)cc1 (stereo not drawn) | 379 | -7.4% (inactive) | 19.6% (inactive) | 85.5 | 6.2% (inactive) | 77.7 | -0.584 (inactive) | -3.4e-05 (inactive) | 0.00384 (inactive) | 14.7% (inactive) | 9.9% (inactive) |
| CNC(=O)c1ccsc1NC(=O)c1ccccc1 | 512 | 4.7% (inactive) | 12.3% (inactive) | 91.6 | 7.3% (inactive) | 88.8 | -0.413 (inactive) | -1.9e-05 (inactive) | 0.00587 (inactive) | -11.3% (inactive) | -28.3% (inactive) |
| COC(=O)C1CCN(C(=O)NC(C)(C)C)CC1 | 307 | -4.5% (inactive) | 14.5% (inactive) | 82.1 | -37.4% (inactive) | 99.6 | -0.618 (inactive) | -4.3e-05 (inactive) | 0.00637 (inactive) | 5.02% (inactive) | 14.9% (inactive) |
| COc1cc(C)nc(N2CCCC(C(=O)Nc3cccc(Cl)c3Cl)C2)n1 (stereo not drawn) | 395 | 3.6% (inactive) | -14.9% (inactive) | 109 | -0.7% (inactive) | 103 | -0.467 (inactive) | -2.4e-05 (inactive) | 0.00338 (inactive) | 4.19% (inactive) | 21.4% (inactive) |
| CC(C)N(C(=O)N1CCC(c2nc(-c3ccncc3)no2)CC1)C(C)C | 653 | -7.5% (inactive) | 8.3% (inactive) | 102 | -95.9% (inactive) | 106 | -0.354 (inactive) | -3.3e-05 (inactive) | 0.00413 (inactive) | 0.899% (inactive) | -5.83% (inactive) |

Reference: PubChem BioAssay
